Source: PubChem BioAssay AID1259422 (The Scripps Research Institute Molecular Screening Center, 2018)
The campaign covered roughly 640,000 compounds. About 9,300 (1.5%) were called active. This excerpt belongs to a sample that is enriched for actives. Values without a mark were called inactive. Cut-off read from the data, not from the text of the source: active = inhibition above about 32%; inactive = the rest.

Assay: TEAD-YAP interaction inhibition, primary screen, TEAD-YAP interaction inhibitor project, luminescence, HEK-TIYL cells (AID 1259422);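 note: 0% = median of test compound wells and 100% = reference inhibitor wells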
Conditions: TEAD-Gal4/YAP UAS-luciferase luminescence, at 9.12 µM, active compounds read high

SMILES	inhibition
Cc1nc2sc(-c3ccccc3)cc2c(=O)o1	41% (active)
CC(C)(C)C(=O)Nc1ccc(C(=O)Nc2nccs2)cc1	53.9% (active)
Oc1cccc(/C=N/Nc2ccc(Cl)nn2)c1O	79.2% (active)
Cc1cc(/C=C2/NC(=O)NC2=O)c(C)n1-c1ccc(Cl)cc1	4.42%
O=C(NCc1ccc(Cl)cc1)N1CCN(Cc2nc(-c3ccco3)cs2)CC1	41.8% (active)
Cc1sc2ncn(CC(=O)NCCCC(=O)NCCC3=CCCCC3)c(=O)c2c1C	6.71%
OCCNc1ncnc2c1cnn2-c1ccccc1	-28.4%
O=C1Cc2cc(Nc3cc(Nc4ccccn4)c(C(F)(F)F)cn3)ccc2N1	22.7%
COc1ccc(NC(=O)c2ccc([N+](=O)[O-])o2)cc1OC	5.63%
COc1ccc(-c2nc(Nc3cc(OC)c(OC)c(OC)c3)c3ncn(C(C)C)c3n2)cc1	23.6%
O=C(NCc1nc(-c2ccccc2)no1)c1ccccc1I	7.97%
O=C(Nc1ccc(Oc2ccccc2)cc1)c1ccc2c(=O)n(CCc3ccccc3)c(=S)[nH]c2c1	4.57%
Cc1cc2nc(-c3ccc(NC(=O)c4cc5ccccc5o4)cc3)oc2cc1C	-23.6%
COc1cccc(CC2=NOC(C(=O)NC(C)Cc3ccsc3)C2)c1 (configuration not stated)	-35%
COc1cccc2cc(-c3nc(-c4ccc(C)cc4C)cs3)c(=O)oc12	1.78%
CCn1ccc(C(=O)Nc2sccc2C(=O)NC)n1	10.4%
Nc1c(C(=O)NCc2ccccc2)nnn1Cc1cccc(Cl)c1	37% (active)
O=C(NC1CCCC1)c1ccc(N2CCC(NCCc3ccco3)CC2)cc1	-1.18%
COC(=O)c1ccc(C(=O)NCC2CCC3(CCN(Cc4ccccn4)CC3)O2)cc1 (configuration not stated)	9.59%
O=C(CCCn1c(=S)[nH]c2ccccc2c1=O)Nc1ccc(F)c(Cl)c1	-21.7%
FC(F)(F)c1cccc(Nc2nccn3c(-c4ccc(N5CCOCC5)cc4)cnc23)c1	9.67%
O=C(c1cc(-c2cccs2)on1)N1CCCC1	-49.2%
O=C(N/N=C/c1ccc([N+](=O)[O-])o1)c1ccc(Cl)cc1Cl	44.6% (active)

SMILES	inhibition
Cc1ccc(C)c(C(=O)NCc2nc(-c3ccccc3)no2)c1	9.38%
COc1ccc(-c2cn3c4ccccc4n(CCN4CCOCC4)c3n2)cc1	-4.68%
COC(=O)N1CCC(C(=O)N(C)C(c2ccc(F)cc2)c2ccccn2)CC1 (configuration not stated)	11.1%
N#C/C(=C\c1ccc(-c2ccc(S(N)(=O)=O)cc2)o1)C(N)=O	-6.41%
COc1ccc2[nH]c(=O)c(CN(CCCO)Cc3nnnn3CC3CCCO3)cc2c1 (configuration not stated)	5.17%
O=C(Nc1cccc(O)c1)c1cncc(Br)c1	-19.1%
CCOC(=O)c1cccc(NC(=O)Cn2cc3c(n2)CCCCC3)c1	8.83%
CCC(CO)Nc1ccc2ncc(-c3cccc(F)c3)n2n1 (configuration not stated)	5.85%
Cc1ccc(OCCSc2nc(N)cc(=O)[nH]2)cc1	-7.78%
CCCCSCCC(=O)O	-16.4%
Cc1cc(C)cc(Cn2c(NCc3ccncc3)cc(=O)n(C)c2=O)c1	33.7% (active)
COc1ccc(-c2cnn3c(N4CCOCC4)ccnc23)c(OC)c1	-6.8%
COc1ccc(Cl)cc1C(=O)N1CCN(c2cccc(Cl)c2)CC1	64% (active)
C=Cc1ccc(Cn2c(C(=O)O)c(CNCc3ccccc3OC)c3ccccc32)cc1	14.2%
COc1ccc(C2=NOC(C(=O)NCCc3ccccc3)C2)cc1OC (configuration not stated)	-5.18%
Cc1ccc(CCC(=O)Nc2ncc(Cc3cc(Cl)ccc3Cl)s2)o1	43.6% (active)
Cc1ccc(S(=O)(=O)N2CCCCC2CCNC(=O)C(=O)NCCO)cc1 (configuration not stated)	-1.73%
Cc1cc(NC(=O)c2cccn(OCc3ccc(F)cc3)c2=O)no1	-2.96%
CCNc1nc(C)cc(Nc2ccc(N3CCOCC3)cc2)n1	1.76%
CC(=O)NC1C(Oc2ccc(C)cc2C)OC(COC(C)=O)C(OC(C)=O)C1OC(C)=O (configuration not stated)	0.55%
FC(F)(F)c1ccc(Cn2cnc3c(NCc4nc5ccccc5[nH]4)nc(Cl)nc32)cc1	-2.85%
COc1cc(C=Nc2ccc(NC(C)=O)cc2)ccc1OC(=O)c1cccs1	-6.6%
CCOC(=O)c1cccc(NC(=O)COc2ccccc2Br)c1	54.5% (active)

SMILES	inhibition
O=C(NCc1ccccc1)c1csc(Nc2ccc(N3CCOCC3)cc2)n1	35% (active)
Cc1nn(CC(=O)NCc2ccccn2)c(=O)c2ccccc12	-1.32%
C=CCN(C)C(=O)c1c(C)nc2ccccn12	-6.06%
Clc1ccc(-n2ncc3c(NC4CCCCC4)ncnc32)cc1	10.8%
COc1ccc(S(=O)(=O)Oc2ccc(C=O)cc2)cc1	12.9%
Cc1ccc(N2C(=O)c3cccc4c(Br)c([N+](=O)[O-])cc(c34)C2=O)c(C)c1	6.15%
COc1ccccc1N1CCN(/N=C(\C)c2cccs2)CC1	-19.5%
COC(=O)C1=CN(Cc2ccc(OC)c(OC)c2)C=C(C(=O)OC)C1c1cccc(OCc2ccccc2)c1	55.4% (active)
CCC(=O)Oc1ccc(OC)cc1C1Oc2nc(SC)nnc2-c2ccccc2N1C(=O)CC (configuration not stated)	-5.21%
COc1ccccc1/C=N/NC(=O)c1cc(-c2ccc(C)o2)[nH]n1	4.17%
O=C(COc1ccc(Cl)c(Cl)c1)NC(Cc1ccccc1)C(=O)O (configuration not stated)	9.8%
C/C(=N\NC(=O)c1ccccc1I)c1ccc(O)cc1	-8.63%
Cc1ccc(CN2C(=O)CCC2CCNCc2cc3c(cc2Cl)OCO3)cc1F (configuration not stated)	-1.93%
Cc1cc(C(=O)COC(=O)c2ccc([N+](=O)[O-])o2)c(C)n1Cc1cccs1	0.16%
Clc1ccccc1Nc1nc(N2CCOCC2)c2ccccc2n1	0.09%
Cc1ccc2[nH]c3c(c2c1)CCCC3NC=O (configuration not stated)	5.42%
CCOc1cc(/C=C(\C#N)c2nc3ncc(Br)cc3[nH]2)ccc1O	-0.3%
COc1cccc(C(=O)NC2(C(F)(F)F)NC(=O)N(c3ccccc3)C2=O)c1 (configuration not stated)	8.83%
CS(=O)(=O)c1ccc2nc(NC(=O)CSc3ccccc3)sc2c1	7.95%
CCN1/C(=C/c2cc(C)[n+](N3CCN(C)CC3)c(C)c2)Sc2ccccc21	75.1% (active)
CC(=O)Nc1cccc(C(=O)N/N=C/c2c(O)ccc3ccccc23)c1	14.8%
CCOc1ccccc1OCC(=O)Nc1ccc(C(=O)O)cc1	4.66%
CCOc1ccc(C(NC(=O)c2cc(OC)c(OC)c(OC)c2)c2cc(Cl)c3cccnc3c2O)cc1 (configuration not stated)	9.91%

SMILES	inhibition
COc1ccc(C(=O)NCC(=O)NNc2ncnc(N)c2[N+](=O)[O-])c(OC)c1	11.1%
NC(=O)Cn1c(=O)n(CCCCC(=O)NCc2ccccc2Cl)c(=O)c2ccccc21	2.5%
CSc1ccccc1NC(=O)Cn1nc(C)c([N+](=O)[O-])c1C	-7.74%
COc1ccc(-n2ncc3c(Nc4ccc(F)c(Cl)c4)ncnc32)cc1	13.3%
CC(C)(C)NCC(O)COc1c(Br)ccc2c1sc1nc3n(c(=O)c12)CCCCC3 (configuration not stated)	-32.7%
COc1cccc(/C=C(\C#N)c2nn(CCO)c(N)c2C#N)c1OCc1ccc(Cl)cc1Cl	2.5%
O=C(NCCc1ccsc1)Nc1ccccc1F	-29.3%
Clc1ccccc1-c1cnn2c(N3CCOCC3)ccnc12	16.7%
O=C(c1cc(Cl)ccc1Cl)N1CCN(c2ccc(F)cc2)CC1	10.3%
O=C(c1ccc2nc3ccc(Cl)cc3c(=O)n2c1)N1CCN(c2ccccc2)CC1	5.05%
CSc1cccc(NC(=O)c2ncn[nH]2)c1	4.68%
CCn1c(SCC(=O)N2CCc3ccccc32)nnc1-c1ccccc1	-0.23%
O=C(O)CCN1C(=O)/C(=C\c2ccc(C(=O)O)cc2)SC1=S	-5.44%
O=S1(=O)Nc2cccc3cccc1c23	9.46%
CCN(CC)C(=O)C1CCCN(c2nc(NCCN(C(C)C)C(C)C)c3ncn(-c4ccsc4)c3n2)C1 (configuration not stated)	36.7% (active)
Cc1ccc2c(c1)CN(CCC(=O)NCC(C)(C)CO)CC(C)O2 (configuration not stated)	5.33%
COc1cc(NS(=O)(=O)c2ccc3ccccc3c2)c2ncccc2c1	38.5% (active)
Cc1cccc(NC(=O)CC2SC(N)=NC2=O)c1C (configuration not stated)	3.13%
COc1cccc2cc(C(=O)Nc3cccc4ccccc34)c(=N)oc12	-5.43%
COc1ccc(C2C=C(c3ccc(OC(F)F)cc3)Nc3ncnn32)cc1 (configuration not stated)	-77.6%
Cc1nc2ccccn2c1C(=O)NCc1nc(-c2ccccc2)no1	36.5% (active)
Cc1cccc(NC(c2cccc(F)c2)c2ccc3ccc(C)nc3c2O)n1 (configuration not stated)	1.53%
CC(=O)Nc1ccc(NC(=O)c2cc3nc(C)ccc3o2)cc1	6.06%
